Test [1] is described as follows: qHTS for Inhibitors of Plasmodium falciparum (GB4) proliferation (AID 504315). Further: nearly all actives have a fitted effect of over 50% in size. Further: potency means the concentration at half of the fitted maximal effect.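 On activity change, negative = inhibition: 0% = DMSO vehicle and -100% = 0.29 µM artemisinin control.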 Put shortly:
(§1)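 Erythrocytes infected with P. falciparum line (0.3% parasitemia, 2.5% hematocrit final) incubated with compounds 72 h at 37 °C, 5% CO2; SYBR Green lysis buffer added, fluorescence read next day. Normalized to 0.29 uM artemisinin and DMSO.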
(qHTS replaces the single test concentration by a dilution series.)

Test [2] is described as follows: qHTS for Inhibitors of Plasmodium falciparum (7G8) proliferation (AID 504316). Further: nearly all actives have a fitted effect of over 65% in size. Further: potency means the concentration at half of the fitted maximal effect.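 On activity change, negative = inhibition: series mostly up to about 6.7 µM; 0% = DMSO vehicle and -100% = 0.29 µM artemisinin full kill.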 An outline of the steps:
as §1

A short description of test [3]: qHTS for Inhibitors of Plasmodium falciparum (CP250) proliferation (AID 504320).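 Further: plate controls were DMSO vehicle for no effect and 0.29 µM artemisinin control for full effect.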 An outline of the steps:
as §1

Test [4] deals with Atrial natriuretic peptide receptor 1 (Homo sapiens) (UniProt P16066). Nature of the test: Natriuretic polypeptide receptor (hNpr1) antagonism - Pilot CMLD screen (AID 1347052; calls by dose curve;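 further: cGMP level read as GloSensor luciferase luminescence after agonist stimulation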;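 on activity change, negative = inhibition: HEK293 cells with hNpr1 stimulated by hNppA peptide at 0.1 nM; series mostly up to about 9.2 µM; on the % scale 0 is the no-effect control and ±100 the full control effect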).
Atrial natriuretic peptide receptor 1 (Homo sapiens), sequence (P16066 whole entry, looked up): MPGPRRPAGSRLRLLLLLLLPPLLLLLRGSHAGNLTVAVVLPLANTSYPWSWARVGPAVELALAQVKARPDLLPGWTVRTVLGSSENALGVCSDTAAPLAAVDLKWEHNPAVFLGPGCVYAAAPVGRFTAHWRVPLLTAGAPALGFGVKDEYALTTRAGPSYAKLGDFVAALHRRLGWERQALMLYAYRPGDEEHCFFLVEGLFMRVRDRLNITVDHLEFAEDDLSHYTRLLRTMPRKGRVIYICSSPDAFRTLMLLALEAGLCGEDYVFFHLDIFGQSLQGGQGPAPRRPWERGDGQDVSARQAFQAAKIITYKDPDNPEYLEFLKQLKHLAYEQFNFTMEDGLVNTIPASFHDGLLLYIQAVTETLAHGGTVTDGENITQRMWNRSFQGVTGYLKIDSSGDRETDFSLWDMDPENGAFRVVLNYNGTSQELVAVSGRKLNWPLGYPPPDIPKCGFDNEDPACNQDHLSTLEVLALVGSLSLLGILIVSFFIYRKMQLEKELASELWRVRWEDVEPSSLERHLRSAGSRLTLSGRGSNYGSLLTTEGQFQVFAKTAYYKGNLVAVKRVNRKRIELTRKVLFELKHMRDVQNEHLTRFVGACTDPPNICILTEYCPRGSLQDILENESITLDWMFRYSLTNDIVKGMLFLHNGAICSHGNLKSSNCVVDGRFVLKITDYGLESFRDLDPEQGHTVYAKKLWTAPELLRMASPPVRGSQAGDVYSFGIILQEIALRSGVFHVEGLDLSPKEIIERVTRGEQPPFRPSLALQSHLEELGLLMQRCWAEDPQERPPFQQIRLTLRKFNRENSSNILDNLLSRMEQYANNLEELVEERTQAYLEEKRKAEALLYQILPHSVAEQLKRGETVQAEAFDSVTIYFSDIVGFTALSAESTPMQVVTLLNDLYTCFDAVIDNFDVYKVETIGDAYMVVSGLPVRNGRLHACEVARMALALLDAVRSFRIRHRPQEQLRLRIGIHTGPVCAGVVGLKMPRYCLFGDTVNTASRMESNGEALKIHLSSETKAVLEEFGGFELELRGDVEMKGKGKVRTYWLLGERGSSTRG
Test [5] can be described thus: qHTS for Inhibitors of Plasmodium falciparum (HB3) proliferation (AID 504318). Further: nearly all actives have a fitted effect of over 60% in size. Further: potency means the concentration at half of the fitted maximal effect.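 On activity change, negative = inhibition: 0% = DMSO vehicle and -100% = artemisinin control.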 An outline of the steps: as §1
The target of test [6] is Cytochrome P450 2C9 (Homo sapiens) (UniProt P11712). Nature of the test: qHTS Assay for Inhibitors and Substrates of Cytochrome P450 2C9 (AID 883). Further: on the % scale 0 is the no-effect control and ±100 the full control effect; nearly all actives have a fitted effect of over 60% in size. Put shortly:
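Human CYP2C9 (10nM) hydroxylated Luciferin-H (100uM, at its KM) to luciferin in 25mM KPO4. Compound was preincubated 10 min at 37C, then NADPH regeneration started a 60 min reaction at 37C. Luminescence was read after detection reagent, normalized to 57uM sulphaphenazole.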

Test [7] concerns the target Cytochrome P450 3A4 (Homo sapiens) (UniProt P08684). Put plainly: qHTS Assay for Inhibitors and Substrates of Cytochrome P450 3A4 (AID 884). Further: series mostly up to about 57 µM; on the % scale 0 is the no-effect control and ±100 the full control effect; nearly all actives have a fitted effect of over 50% in size. An outline of the steps:
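20 nM human CYP3A4 with 25 uM Luciferin-PPXE (at KM) in 200 mM KPO4, preincubated 10 min with compound; NADPH regeneration started a 60 min RT reaction. Luciferin detected by luminescence, normalized to 57 uM ketoconazole as full inhibition.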

Test [8] addresses Cytochrome P450 2C19 (Homo sapiens) (UniProt P33261). Put plainly: qHTS Assay for Inhibitors and Substrates of Cytochrome P450 2C19 (AID 899). Further: on the % scale 0 is the no-effect control and ±100 the full control effect; nearly all actives have a fitted effect of over 60% in size. An outline of the steps: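 Human CYP2C19 (5nM) with Luciferin-H EGE at 10uM (its KM) in 50mM KPO4 was preincubated with compound for 10 min at 37C. NADPH regeneration started a 60 min 37C reaction. Luciferin was read by luminescence, normalized to 57uM ketoconazole.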

Results filed as inconclusive are left out. Unmarked numbers belong to inactive results. Calls of active or inactive are those of the source. Unless noted, the call rests on the fitted dose curve; in most records, active means well fitted curve in the direction sought with a large enough effect; inconclusive means small, poorly fitted or top-dose-only effect, or another doubt; inactive means no such curve, though single readings can be large; an effect the other way counts as inactive or inconclusive.

Cytochrome P450 2C19 (Homo sapiens), sequence (P33261 whole entry, looked up): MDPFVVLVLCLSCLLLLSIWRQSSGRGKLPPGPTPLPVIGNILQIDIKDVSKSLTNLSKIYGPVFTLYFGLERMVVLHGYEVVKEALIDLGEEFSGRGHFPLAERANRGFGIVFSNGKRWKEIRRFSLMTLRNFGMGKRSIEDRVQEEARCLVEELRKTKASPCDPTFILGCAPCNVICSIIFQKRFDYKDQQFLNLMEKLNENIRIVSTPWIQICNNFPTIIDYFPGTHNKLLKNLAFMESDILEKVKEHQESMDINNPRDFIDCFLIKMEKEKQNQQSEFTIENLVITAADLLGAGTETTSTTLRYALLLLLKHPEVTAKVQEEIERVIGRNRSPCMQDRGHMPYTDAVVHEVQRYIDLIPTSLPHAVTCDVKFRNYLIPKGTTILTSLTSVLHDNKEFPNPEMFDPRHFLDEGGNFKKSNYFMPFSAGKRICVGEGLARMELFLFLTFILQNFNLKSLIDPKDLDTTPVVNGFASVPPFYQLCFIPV
Cytochrome P450 2C9 (Homo sapiens), sequence (P11712 whole entry, looked up): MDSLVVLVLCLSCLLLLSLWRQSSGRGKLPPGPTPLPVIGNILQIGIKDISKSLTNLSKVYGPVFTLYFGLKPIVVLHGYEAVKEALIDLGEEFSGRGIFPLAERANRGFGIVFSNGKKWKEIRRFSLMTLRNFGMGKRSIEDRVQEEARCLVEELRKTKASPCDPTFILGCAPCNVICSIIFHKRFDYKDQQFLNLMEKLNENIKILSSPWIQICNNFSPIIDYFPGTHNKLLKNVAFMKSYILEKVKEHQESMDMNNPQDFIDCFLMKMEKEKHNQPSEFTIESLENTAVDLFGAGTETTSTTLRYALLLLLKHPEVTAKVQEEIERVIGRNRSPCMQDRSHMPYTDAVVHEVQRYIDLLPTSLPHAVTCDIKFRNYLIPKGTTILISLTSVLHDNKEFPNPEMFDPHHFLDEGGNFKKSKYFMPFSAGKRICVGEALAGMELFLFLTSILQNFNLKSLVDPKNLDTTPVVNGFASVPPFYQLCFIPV
Cytochrome P450 3A4 (Homo sapiens), sequence (P08684 whole entry, looked up): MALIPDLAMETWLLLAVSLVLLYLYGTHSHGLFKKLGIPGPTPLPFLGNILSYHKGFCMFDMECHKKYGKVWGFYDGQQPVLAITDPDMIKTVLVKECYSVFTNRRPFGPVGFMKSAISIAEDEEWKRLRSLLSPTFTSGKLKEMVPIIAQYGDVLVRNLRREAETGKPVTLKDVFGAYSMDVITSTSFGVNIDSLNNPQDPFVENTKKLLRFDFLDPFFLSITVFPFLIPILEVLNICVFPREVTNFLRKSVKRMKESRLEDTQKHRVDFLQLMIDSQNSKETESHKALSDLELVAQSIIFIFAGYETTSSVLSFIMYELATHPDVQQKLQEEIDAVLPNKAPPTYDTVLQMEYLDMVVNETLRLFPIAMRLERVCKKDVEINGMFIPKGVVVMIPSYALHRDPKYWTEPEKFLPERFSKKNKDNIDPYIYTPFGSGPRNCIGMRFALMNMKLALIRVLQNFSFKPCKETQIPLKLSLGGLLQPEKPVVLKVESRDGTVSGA

For the molecule `COC(=O)N[C@H](C(C(=O)OC)=C(C)NCc1ccccc1)c1cccc(C)c1`, the Potency entry in test [1], in test [2], in test [3] and in test [4] was “inactive” throughout.

Turning to `COC(=O)c1ccc(CN2C(=O)C3(CC(C)=C[C@@H](C)O3)c3c(Br)cccc32)cc1` (stereo partly specified), the Potency entry in test [1], in test [2], in test [5], in test [3] and in test [4] was “inactive” in each case.

For `CC1(OC(=O)C2CCCC2)C(=O)C=C2C=C(c3ccsc3)N(C3CCCCC3)C=C2C1=O` (stereo unspecified), the Potency result in test [1], in test [2], in test [3] and in test [4] was “inactive” each time.

As for `CC(C)(C)OC(=O)N1CCC[C@@H]1C(O)(c1ccccc1)c1ccccc1`, the Potency entry in test [1], in test [2], in test [3] and in test [4] was “inactive” each time.

Consider `COC(=O)N[C@H](c1ccccc1)C(C(=O)OC)C(=O)OC`, for which the Potency was 1510 nM (active) in test [1], 1900 nM (active) in test [2] and 1900 nM (active) in test [5]. The Potency entry in test [3] and in test [4] was “inactive” throughout.

Regarding `C[C@@H]1C[C@](C)(C(=O)c2ccco2)C=C1c1ccco1`, the Potency result in test [1], in test [2], in test [5], in test [3] and in test [4] was “inactive” each time.

Take `C=CC1=C2C=C(C3CC3)N(CCN3CCOCC3)C=C2C(=O)C(C)(OC(=O)c2ccco2)C1=O` (stereo unspecified): the Potency entry in test [1], in test [2], in test [5], in test [3] and in test [4] was “inactive” throughout.

Take `CCC(=O)C[C@@H](NC(=O)OC)c1ccccc1`: the Potency result in test [1], in test [2], in test [5], in test [3] and in test [4] was “inactive” in each case.

Regarding `Cc1c(O)c(=O)ccn1Cc1ccccc1`, the activity change, negative = inhibition in test [6] was -0.343% [at 11.4 µM]; in test [7], -6.33% [at 11.4 µM]. Further, in test [8], the activity, negative = inhibition is 38.4% [at 11.4 µM].

As for `COc1ccc([C@]23Cc4ccccc4[C@H](O2)C2=C(O3)C(=O)c3ccccc3C2=O)cc1`, the Potency in test [1] is 1690 nM (active). Also, the Potency result in test [3] and in test [4] was “inactive” in each case.

Turning to `C#CCCOC(=O)N1C2=NC3=C(C(=O)N(Cc4ccc5c(c4)OCO5)C3=O)C3N(C)c4ccccc4[C@]23C[C@H]1CO` (stereo partly specified), the Potency entry in test [1], in test [3] and in test [4] was “inactive” in each case.

With `C[C@H]1C=CCC(=O)N[C@@H](c2ccc3ccccc3c2)[C@@H](C)C=CCC(=O)N[C@@H]1c1ccc2ccccc2c1`, the Potency result in test [1], in test [5], in test [3] and in test [4] was “inactive” in each case.

`COC(=O)CC=C[C@@H](C)[C@@H](C=NOC[C@H]1O[C@H](c2ccccc2)C=C[C@H]1Oc1ccc(OC)cc1)N[S+](=O)([O-])c1ccc(C)cc1`: the Potency entry in test [1], in test [3] and in test [4] was “inactive” throughout.

Turning to `CCN1C(=O)N[C@@H](c2ccccc2)[C@H](C(=O)OC)[C@H]1C`, the Potency entry in test [1], in test [5], in test [3] and in test [4] was “inactive” throughout.

`COc1ccc2c3c(c(=O)oc2c1)[C@H]1O[C@](c2ccsc2)(Cc2cc(C#N)ccc21)O3`: the Potency entry in test [1], in test [3] and in test [4] was “inactive” throughout.

With `COc1cccc([C@@H](NC(=O)C(F)(F)F)[C@@H]2CCCC=C2c2ccccc2)c1`, the Potency result in test [1], in test [3] and in test [4] was “inactive” each time.

With `C[C@@H]1CC[C@H]2C(=O)N(Cc3cccc([N+](=O)[O-])c3)C[C@@H](O)CN2[C@@H]1c1ccc(Br)cc1`, the Potency result in test [1], in test [3] and in test [4] was “inactive” each time.

Take `CC12C=C(C=Cc3ccccc3)C(C)(C1)C(c1ccccc1)CC2=O` (stereo unspecified): the Potency entry in test [1], in test [3] and in test [4] was “inactive” in each case.

Turning to `COc1ccc2c(c1)C(=O)[C@H](OC(=O)Nc1cc(OC)c(OC)c(OC)c1)[C@@H](c1ccc(OC)c(Br)c1)O2`, the Potency result in test [1], in test [5], in test [3] and in test [4] was “inactive” in each case.

For the molecule `CC(=O)O[C@@H]1C(CO[Si](C)(C)C(C)(C)C)=C(Br)C(=O)[C@@H]2O[C@]12C`, the Potency result in test [1], in test [5], in test [3] and in test [4] was “inactive” each time.

On to `C#CCN1C(=O)[C@]2(OCCC=C[C@H]2C)c2c(Br)cccc21`, for which the Potency result in test [1], in test [3] and in test [4] was “inactive” throughout.

Consider `COc1cc(CCN2C(=O)NC(c3cccc(C(F)(F)F)c3)C(C(C)=O)=C2C)cc(OC)c1OC` (stereo unspecified), for which the Potency entry in test [1], in test [3] and in test [4] was “inactive” throughout.

For the molecule `CC1(O)C(=O)C=C2C=C3CCCN3C=C2C1=O` (stereo unspecified), the activity change, negative = inhibition in test [6] was 3.99% [at 11.4 µM]. Further, the activity, negative = inhibition in test [8] was 32.3% [at 11.4 µM]. Besides, the Potency result in test [1], in test [5], in test [3] and in test [4] was “inactive” each time.

With `COc1ccc([C@]23Cc4c(ccc5ccccc45)[C@H](O2)C2=C(CCCC2=O)O3)cc1`, the Potency entry in test [1], in test [3] and in test [4] was “inactive” throughout.

Regarding `C[C@]12C[C@@](C)(C=C1C=Cc1ccc(C(F)(F)F)cc1)C(=O)C[C@H]2c1ccc(C(F)(F)F)cc1`, the Potency in test [1] was 1510 nM (active). Moreover, the Potency entry in test [3] and in test [4] was “inactive” each time.

`CC1(OC(=O)c2ccc(Cl)nc2)C(=O)C=C2C=C(c3ccsc3)OC=C2C1=O` (stereo unspecified): the Potency result in test [1], in test [3] and in test [4] was “inactive” in each case.

On to `C=CCC(Nc1ccc(OC)cc1)(C(=O)OCC)c1ccccc1` (stereo unspecified), for which the Potency result in test [1], in test [5], in test [3] and in test [4] was “inactive” in each case.

Consider `CC(C)CON=C1C[C@@H](O)[C@@H](O)[C@@H]2[C@H]3C(=O)N(Cc4ccc5c(c4)OCO5)C(=O)[C@@H]3CC[C@@H]12`, for which the Potency result in test [1], in test [3] and in test [4] was “inactive” throughout.

For the molecule `CC1=C[C@]2(O[C@H](COc3ccccc3)C1)C(=O)N(C)c1ccccc12`, the Potency entry in test [1], in test [5] and in test [3] was “inactive” each time. Besides, in test [4], the result was inactive.

`COc1ccc(N2C(=O)N3[C@H](c4ccccc4)[C@@H](C)C[C@H]4c5ccccc5C[C@]43C2=O)cc1`: the Potency entry in test [1], in test [5], in test [3] and in test [4] was “inactive” throughout.

As to `C#CCOCC#CC[C@@]1(C(=O)OC)C=C[C@@H](C)[C@H](c2ccccc2Br)N1C(=O)C(F)(F)F`, the Potency result in test [1], in test [3] and in test [4] was “inactive” throughout.

`COC(=O)C1=C(C(=O)OC)[C@@H]2N(C)c3ccccc3[C@@]23CCC(=O)N(CCCOC(C)C)C3=N1`: the Potency entry in test [1], in test [3] and in test [4] was “inactive” in each case.

`O=C1CCCC=C1C(O)COCc1ccccc1` (stereo unspecified): the Potency entry in test [1], in test [5], in test [3] and in test [4] was “inactive” throughout.

Regarding `Cc1cc2c(nc1C)CCCCN2C[C@H](C)ON=C1[C@H]2CCn3c(=O)n(-c4ccccc4)c(=O)n3[C@@H]2[C@H](O)[C@@H]2O[C@H]12`, the Potency entry in test [1], in test [3] and in test [4] was “inactive” throughout.
